Only some compounds are listed: those with a hit (about 4.1% of all), similar ones and a draw of the others.
rCAG binder = r(CAG) repeat RNA binding. TO-PRO-1 dye displacement fluorescence. inhibition, % at 3 µM. actives 1.3% (n = 370,000);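 active = inhibition above the plate cutoff, the mean of all test compounds on that plate plus 3 SD, cut at about 35% in these data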;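 note: higher means more dye released from RNA so lower well fluorescence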
ABHD5 PLIN5 PPI = blocks binding of human ABHD5 to perilipin-5; Split G. princeps luciferase complementation, luminescence, 4 h; inhibition, % at 4 µM; Q00G26+Q8WTS1; actives 0.78% (n = 360,000);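 active = inhibition above the mean inhibition across every tested compound plus 3 SD, cut at about 22% in these data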
LEDGF integ inh = blocks HIV-1 LEDGF/p75-dependent DNA integration | actives 0.64% (n = 370,000) | inhibition, % at 3.7 µM | TR-FRET IN-LEDGF/p75 DNA integration, Eu/Cy5 | AID 743269;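 active = inhibition above the screen-wide mean plus 3 SD, cut at about 13% in these data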;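 note: signal is the Cy5 over europium emission ratio at 671 and 618 nm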
PRMT1 FP inh = inhibitors of human PRMT1; inhibition, % at 2.79 µM; Q99873; recombinant PRMT1, activity-based probe fluorescence polarization; AID 652257; actives 1.3% (n = 370,000);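 active = inhibition above about 21% made by adding two undisclosed values, limit read from the data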
UHRF1 MBD2 ctr = human UHRF1 methylated DNA binding inhibitors; Q96T88; inhibition, % at 4.4 µM; actives 0.75% (n = 370,000); UHRF1 binding to methylated oligo, TR-FRET; in the data active = inhibition above about 21%;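 note: UHRF1 SRA domain binding a hemimethylated CpG hairpin DNA probe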
Target sequence (Q96T88 whole entry, looked up, the tested form may be a part): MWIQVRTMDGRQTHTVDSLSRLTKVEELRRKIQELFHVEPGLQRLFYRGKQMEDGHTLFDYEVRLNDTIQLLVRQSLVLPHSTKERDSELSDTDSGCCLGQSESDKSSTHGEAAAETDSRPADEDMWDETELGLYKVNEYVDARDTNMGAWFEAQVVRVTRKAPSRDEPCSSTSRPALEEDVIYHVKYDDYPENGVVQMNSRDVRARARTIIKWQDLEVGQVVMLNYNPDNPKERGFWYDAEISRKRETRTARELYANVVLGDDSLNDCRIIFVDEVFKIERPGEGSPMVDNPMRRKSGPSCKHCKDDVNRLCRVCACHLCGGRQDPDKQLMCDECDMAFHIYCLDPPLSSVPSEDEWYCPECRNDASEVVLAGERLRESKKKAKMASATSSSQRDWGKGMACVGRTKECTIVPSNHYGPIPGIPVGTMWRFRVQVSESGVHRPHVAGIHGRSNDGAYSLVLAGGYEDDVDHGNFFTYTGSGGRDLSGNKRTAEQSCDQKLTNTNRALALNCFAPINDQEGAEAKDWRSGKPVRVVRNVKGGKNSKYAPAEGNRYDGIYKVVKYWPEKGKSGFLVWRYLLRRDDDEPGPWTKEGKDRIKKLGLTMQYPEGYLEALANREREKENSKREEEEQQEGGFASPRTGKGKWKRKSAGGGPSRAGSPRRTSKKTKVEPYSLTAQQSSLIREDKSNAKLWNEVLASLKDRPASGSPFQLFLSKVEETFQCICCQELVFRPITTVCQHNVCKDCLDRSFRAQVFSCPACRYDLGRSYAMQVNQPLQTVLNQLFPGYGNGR
MBD2 inh = MBD2-methylated oligo binding inhibition; inhibition, % at 4.4 µM; TR-FRET, MBD2 binding to methylated oligonucleotide; AID 686964; actives 0.31% (n = 370,000); Q9UBB5; in the data active = inhibition above about 13%
rCAG bind conf = r(CAG) RNA repeat binding, confirmation; shares compounds with rCAG binder; TO-PRO-1 dye displacement fluorescence; inhibition, % at 3 µM; actives 70% (n = 4,300); AID 652065;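 active = inhibition above a per-plate cutoff, the mean inhibition of sample wells plus 3 SD, cut at about 35% in these data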;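 note: loss of TO-PRO-1 fluorescence as compound displaces dye from 1x1 AA loop RNA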
DNA CAG counter = disrupts DNA CAG TO-PRO-1 complex, flagging rCAG hits. actives 94% (n = 4,300). d(CAG) DNA oligo TO-PRO-1 dye displacement, fluorescence. AID 652068. inhibition, % at 3 µM. shares compounds with rCAG binder;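 active = inhibition above its plate's cutoff, the mean test-well inhibition plus 3 SD, cut at about 4.8% in these data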;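 note: hits displace the dye from DNA and so lower well fluorescence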
PRMT1 confirm = PRMT1 (human) inhibition, FP confirmation; inhibition, % at 2.79 µM; actives 42% (n = 3,300); shares compounds with PRMT1 FP inh; recombinant His-PRMT1, activity-based probe fluorescence polarization;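 active = mean inhibition across replicates above the hit cutoff derived for the earlier primary screen, cut at about 22% in these data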
UHRF1 DNA bind = inhibits human UHRF1 binding to methylated oligonucleotide, MBD2 counter-screen | shares compounds with MBD2 inh | TR-FRET | inhibition, % at 4.4 µM | actives 25% (n = 1,000); in the data active = inhibition above about 21%;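 note: UHRF1 SRA domain binding a labeled hemimethylated CpG hairpin DNA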
MBD2 confirm = confirmation of human MBD2-DBD methylated oligonucleotide binding inhibitors; shares compounds with MBD2 inh; TR-FRET MBD2-DBD binding to methylated oligonucleotide; inhibition, % at 4.4 µM; actives 26% (n = 1,000)
IN multimer act = HIV-1 integrase multimerization activation, counter-screen. AID 1053131. shares compounds with LEDGF integ inh. TR-FRET HIV-1 integrase multimerization, biochemical. activation, % at 7.7 µM. actives 17% (n = 2,000); in the data active = activation above about 8.9%
TR-FRET interf = optically interferes with TR-FRET readout in LEDGF counter-screen; shares compounds with LEDGF integ inh; TR-FRET optical interference counterscreen, HIV-1 IN multimerization; inhibition, % at 7.7 µM; 2,000 tested, under 10 active;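 active = inhibition above the mean over all tested compounds plus 3 SD, which no compound reached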
LEDGF integ conf = LEDGF/p75-dependent HIV-1 integration inhibition, confirmation | shares compounds with LEDGF integ inh | TR-FRET LEDGF/p75-dependent HIV-1 integration, biochemical | inhibition, % at 3.7 µM | actives 36% (n = 2,000)
Of the large screens only hits and unclear results are named; the others gave an inactive call (follow-up assays come after a bar, where shown). Cut-off read from the data, not from the text of the source, unless noted: active = inhibition above about 14%; inactive = the rest.

CC(=O)c1cc(-c2cc3ccccc3o2)c(=O)n2c1CCC2	none (no result: ABHD5 PLIN5 PPI)
O=C(CSc1nnc(-c2ccc(Cl)cc2)n1Cc1ccco1)Nc1ccc(S(=O)(=O)Nc2nccs2)cc1	rCAG binder 76.9, LEDGF integ inh 19.1 (no result: ABHD5 PLIN5 PPI) | rCAG bind conf 68.6 | DNA CAG counter 32.0 | IN multimer act inactive | TR-FRET interf inactive | LEDGF integ conf inactive
O=C(O)CCCN1C(=O)/C(=C/C=C/c2ccco2)SC1=S	rCAG binder 60.3, LEDGF integ inh 87.2, PRMT1 FP inh 41.5, UHRF1 MBD2 ctr 98.3, MBD2 inh 70.3 | rCAG bind conf 50.8 | DNA CAG counter 18.6 | UHRF1 DNA bind 90.5 | MBD2 confirm 49.0 | IN multimer act 12.8 | TR-FRET interf inactive | LEDGF integ conf 82.8
O=C(O)C(Cc1ccccc1)N1C(=O)/C(=C/C=C/c2ccco2)SC1=S (centres undefined)	rCAG binder 89.9, LEDGF integ inh 85.5, PRMT1 FP inh 61.0, UHRF1 MBD2 ctr 98.3, MBD2 inh 93.9 | rCAG bind conf 92.5 | DNA CAG counter 68.1 | PRMT1 confirm 33.6 | UHRF1 DNA bind 97.7 | MBD2 confirm 71.4 | IN multimer act 26.5 | TR-FRET interf inactive | LEDGF integ conf 82.4
CCOC(=O)N[C@H](C(=O)N1CCC[C@H]1C(=O)NC1CCCC1)C1CCCCC1	none (no result: ABHD5 PLIN5 PPI)
CCOC(=O)N1CCN(C(=O)C[C@H]2C[C@@]3(C(=O)OC)C(=C[C@H](C(C)C)O[C@@H]3C3CC3)N(Cc3cccc4ccccc34)C2=O)CC1	none (no result: ABHD5 PLIN5 PPI)
CC(=O)Nc1ccc(Nc2ccc3c4c(cc(=O)n3C)-c3ccccc3C(=O)c24)cc1	none
Cc1cccc(-c2n[nH]c(=S)n2/N=C/C=C/c2ccco2)c1	rCAG binder 42.6, LEDGF integ inh 29.3, PRMT1 FP inh 46.2, UHRF1 MBD2 ctr 26.5 | rCAG bind conf inactive | DNA CAG counter 12.5 | PRMT1 confirm inactive | IN multimer act inactive | TR-FRET interf inactive | LEDGF integ conf inactive
O=C(Cn1cnc2ccccc2c1=O)N1CCN(Cc2ccc(F)cc2)CC1	none (no result: ABHD5 PLIN5 PPI)
Cc1ccc(C(=O)N(C)[C@H]2C[C@H]3c4[nH]c5c(-c6cccc(C)c6)cccc5c4CCN3C[C@H]2[C@H](C)O)cc1	none (no result: ABHD5 PLIN5 PPI)
CC1CCCC(NC(=O)COC(=O)c2sc3ccccc3c2Cl)C1C (centres undefined)	none
COC(=O)C1CN(Cc2ccc(F)cc2)CCS(=O)(=O)N1Cc1ccc(OC)cc1 (centres undefined)	none (no result: ABHD5 PLIN5 PPI)
O=C(NN1C(=O)/C(=C/C=C/c2ccco2)SC1=S)c1ccccc1O	rCAG binder 94.5, LEDGF integ inh 81.3, PRMT1 FP inh 41.9, UHRF1 MBD2 ctr 95.0, MBD2 inh 56.4 | rCAG bind conf 92.6 | DNA CAG counter 76.9 | PRMT1 confirm 32.1 | UHRF1 DNA bind 66.3 | MBD2 confirm 29.6 | IN multimer act 72.8 | TR-FRET interf inactive | LEDGF integ conf 79.7
CN(C)c1ccc2nc3ccc(=O)cc-3sc2c1	rCAG binder 35.4, LEDGF integ inh 73.2, PRMT1 FP inh 60.0, UHRF1 MBD2 ctr 54.9 | rCAG bind conf inactive | DNA CAG counter 11.9 | PRMT1 confirm 35.0 | IN multimer act 85.3 | TR-FRET interf inactive | LEDGF integ conf 81.7
Cc1oc(-c2ccc(Cl)cc2)nc1CS(=O)CC(=O)NCCN1CCCC1 (centres undefined)	none
CC(=O)O[C@H]1C[C@@H](n2cnc3c(Cl)ncnc32)[C@@H]2OC(C)(C)O[C@@H]21	none (no result: ABHD5 PLIN5 PPI)
CCOC(=O)[C@]12CCCC3=C1N(CCC3)C(=O)[C@@H](CC(=O)N1CCN(C(=O)C3CC3)CC1)C2	none (no result: ABHD5 PLIN5 PPI)
Cc1ccc(S(=O)(=O)/N=C(/Nc2cccc(C(=O)O)c2)c2ccccc2)cc1	none
O=C(CCCSc1ccccc1)Nc1nc(-c2ccco2)c(-c2ccco2)s1	rCAG binder 73.7, LEDGF integ inh 19.5, PRMT1 FP inh 44.3 | rCAG bind conf inactive | DNA CAG counter 14.3 | PRMT1 confirm inactive | IN multimer act inactive | TR-FRET interf inactive | LEDGF integ conf inactive
O=C1C=CC(=O)c2c(O)c(N3CCN(CCOCCO)CC3)c(Br)c(O)c21	rCAG binder 53.0, LEDGF integ inh 49.5, PRMT1 FP inh 65.9, UHRF1 MBD2 ctr 40.1 | rCAG bind conf 68.2 | DNA CAG counter 36.0 | PRMT1 confirm 93.2 | IN multimer act 99.0 | TR-FRET interf inactive | LEDGF integ conf 82.6
O=S(=O)(O)c1cc(Cl)cc(N=Nc2ccc(O)cc2O)c1O	rCAG binder 90.5, LEDGF integ inh 71.6, PRMT1 FP inh 86.2 | rCAG bind conf 67.1 | DNA CAG counter 31.4 | PRMT1 confirm 65.0 | IN multimer act 14.0 | TR-FRET interf inactive | LEDGF integ conf 31.0
CC(=O)OCCCNc1cc(SCc2ccco2)c2nonc2c1[N+](=O)[O-]	rCAG binder 59.6, LEDGF integ inh 66.2, PRMT1 FP inh 54.0, UHRF1 MBD2 ctr 59.2, MBD2 inh 13.5 | rCAG bind conf inactive | DNA CAG counter 9.8 | PRMT1 confirm inactive | UHRF1 DNA bind inactive | MBD2 confirm inactive | IN multimer act inactive | TR-FRET interf inactive | LEDGF integ conf 24.2
Cc1ccccc1NC(=O)/C(C#N)=C/c1ccc(-c2ccc(Cl)c(C(=O)O)c2)o1	none
CCOC(=O)c1ccc(N2C(=O)c3n[nH]c(-c4ccco4)c3C2c2cccc([N+](=O)[O-])c2)cc1 (centres undefined)	rCAG binder 73.5, LEDGF integ inh 15.9, PRMT1 FP inh 60.3 | rCAG bind conf inactive | DNA CAG counter 13.5 | PRMT1 confirm inactive | IN multimer act inactive | TR-FRET interf inactive | LEDGF integ conf inactive
